The values below come from PubChem BioAssay (Tox21).

Inconclusive results are not listed. Activity calls are given as the source filed them. Calls come from the whole dose curve.
% is set by controls: 0 for no effect and ±100 for the full control effect.

Sequence of Acetylcholinesterase (Homo sapiens) (P22303 whole entry, looked up): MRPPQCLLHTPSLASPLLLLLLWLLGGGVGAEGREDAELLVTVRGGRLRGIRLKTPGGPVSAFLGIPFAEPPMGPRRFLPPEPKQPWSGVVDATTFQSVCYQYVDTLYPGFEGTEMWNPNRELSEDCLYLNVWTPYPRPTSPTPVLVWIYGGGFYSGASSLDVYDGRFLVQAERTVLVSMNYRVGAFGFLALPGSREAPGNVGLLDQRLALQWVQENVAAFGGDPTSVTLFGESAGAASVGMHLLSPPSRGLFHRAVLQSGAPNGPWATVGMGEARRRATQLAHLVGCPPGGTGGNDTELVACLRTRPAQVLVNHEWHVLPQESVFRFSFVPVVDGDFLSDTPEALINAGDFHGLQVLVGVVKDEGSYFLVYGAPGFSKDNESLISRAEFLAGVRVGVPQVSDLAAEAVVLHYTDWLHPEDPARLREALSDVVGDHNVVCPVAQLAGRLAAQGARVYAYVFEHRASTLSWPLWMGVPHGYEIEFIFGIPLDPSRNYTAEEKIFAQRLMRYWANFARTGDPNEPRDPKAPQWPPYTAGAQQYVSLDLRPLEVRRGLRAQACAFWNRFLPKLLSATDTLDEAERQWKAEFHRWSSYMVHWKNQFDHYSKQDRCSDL

The first test concerns the target Acetylcholinesterase (Homo sapiens) (UniProt P22303). Briefly: Acetylcholinesterase (AChE) small molecule antagonists: fluorescence cell-based qHTS assay (AID 1347398). Note: nearly all actives have a fitted effect of over 50% in size. The following applies: SH-SY5Y cells; Potency: AChE activity; outcome: AChE activity; series mostly up to 115 µM; activity change, negative = inhibition: at the top concentration. The procedure, abridged: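 Endogenous acetylcholinesterase of SH-SY5Y neuroblastoma cells is measured in situ. After overnight attachment and 30 min compound exposure, cells receive acetylthiocholine and Thiolite Green; fluorescence is read after 40 min at room temperature.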
As for `CC(C)NNC(=O)c1ccncc1`, the “activity change, negative = inhibition” value was 6.25% [at 53.7 µM] (inactive).
For the compound `Cc1cnccn1`, the “activity change, negative = inhibition” value was 4.69% (inactive).
Same read-out and setting: with `COc1cc(C)ccc1O` the figure was -0.0441% (inactive); with `O=S(=O)(O)c1cc(S(=O)(=O)O)c2c(N=Nc3ccccc3)c(O)ccc2c1`, -21.1% (inactive); with `CCCCCCCCCC/C=C/C#N`, -1.2% (inactive).
Same read-out and setting: with `Cc1cccc2c1ccc1ccccc12` the figure was 0.787% (inactive).
As to `CCCCC(CC)CO` (stereo not given), the Potency result is “inactive”.
For `C=Cc1ccccc1`, the “activity change, negative = inhibition” value is -0.705% (inactive).
As to `O=c1[nH]c(=O)n([C@H]2C[C@H](O)[C@@H](CO)O2)cc1C(F)(F)F`, the “activity change, negative = inhibition” value is 3.39% [at 53.7 µM] (inactive).
Still for that read-out and setting: the same measure for `CCCCCCCCCOCC1CO1` (stereo not given): -2.49% (inactive).
On to `O=C1NC2NC(=O)NC2N1` (stereo not given), for which the “activity change, negative = inhibition” value is 1.64% (inactive).
With `C#CC(C)(O)CC(C)C` (stereo not given), the “activity change, negative = inhibition” value was -2.05% (inactive).
With `COC1CCC=CO1` (stereo not given), the “activity change, negative = inhibition” value is 4.28% (inactive).
On to `CC(C)=CCC/C(C)=C/C=O`, for which the Potency result is “inactive”.
On to `C=CCCC`, for which the “activity change, negative = inhibition” value was 1.04% (inactive).
On the same count and under the same terms, the same measure for `CCCCS`: 0.109% (inactive).
On the same count and under the same terms, the same measure for `C=CCOCC(O)CCl` (stereo not given): 0.841% (inactive).
In the case of `Nc1ccc(S(=O)(=O)Nc2nccs2)cc1`, the Potency result was “inactive”.
Consider `O=C(Oc1ccccc1)Oc1ccccc1`, for which the “activity change, negative = inhibition” value was -15.7% (inactive).
On the same count and under the same terms, the same measure for `c1ccc(CCNc2nc(-c3ccccc3)cs2)cc1`: -0.867% [at 53.7 µM] (inactive); for `C=Cc1ccccc1C=C`: 5.19% [at 293 µM] (inactive); for `CC(C)C[C@H](NC(=O)[C@H](CCc1ccccc1)NC(=O)CN1CCOCC1)C(=O)N[C@@H](Cc1ccccc1)C(=O)N[C@@H](CC(C)C)C(=O)[C@@]1(C)CO1`: 26.9% [at 53.7 µM] (inactive).
Same read-out and setting: with `Cc1c(NC(=O)c2cccnc2)c(=O)n(-c2ccccc2)n1C` the figure was -4.57% [at 53.7 µM] (inactive); with `O=C1OC2(c3ccccc31)c1ccc(O)c(Br)c1Oc1c2ccc(O)c1Br`, 129% (inactive); with `NC(=O)c1cccc([N+](=O)[O-])c1`, 0.829% (inactive).
Still for that read-out and setting: with `CCCC(=O)OCCC(C)CCC=C(C)C` (stereo not given) the figure was -4.71% (inactive); with `Cc1nc2ccccc2c(=O)o1`, 0.405% (inactive).
On to `NC(=O)c1ccc([N+](=O)[O-])cc1Cl`, for which the Potency entry is “inactive”.
For `CCCCC(=O)N(C)C`, the “activity change, negative = inhibition” value was 4.21% (inactive).
For the compound `CCCCCCc1ccc(O)cc1O`, the Potency entry was “inactive”.
Still for that read-out and setting: the same measure for `[Cl][In]([Cl])[Cl]`: “inactive”.
For `CCCC(=O)O[C@]1(C(=O)CC)CC[C@H]2[C@@H]3CCC4=CC(=O)CC[C@]4(C)[C@H]3[C@@H](O)C[C@@]21C`, the “activity change, negative = inhibition” value was 2.18% [at 53.7 µM] (inactive).
The same measure, in the same setting: with `CC1(C)CC(OC(=O)CCCCCCCCC(=O)OC2CC(C)(C)NC(C)(C)C2)CC(C)(C)N1` the figure was -14.4% [at 23.8 µM] (inactive).
For the compound `O=[Se](O)O`, the Potency result is “inactive”.
For `Cc1ccc(C(C)(C)C)cc1`, the Potency entry is “inactive”.
Regarding `O=C(Nc1ccccc1)c1cc(Cl)ccc1O`, the “activity change, negative = inhibition” value was 1.09% (inactive).
Still for that read-out and setting: the same measure for `O=[N+]([O-])c1cc(C2CCCCC2)c(O)c([N+](=O)[O-])c1`: -2.08% (inactive).
For the compound `Nc1ccc(S(=O)(=O)Nc2ccccn2)cc1`, the “activity change, negative = inhibition” value was 5.38% [at 53.7 µM] (inactive).
Same read-out and setting: the same measure for `Cc1cc(C(C)(C)C)c(O)c(C)c1Cn1c(=O)n(Cc2c(C)cc(C(C)(C)C)c(O)c2C)c(=O)n(Cc2c(C)cc(C(C)(C)C)c(O)c2C)c1=O`: 2.36% (inactive).
Still for that read-out and setting: the same measure for `CNC1(C)C2CCC(C2)C1(C)C` (stereo not given): 7.32% [at 53.7 µM] (inactive).

For the next test the target is unchanged. Kind of test: Acetylcholinesterase (AChE) small molecule antagonists: enzyme-based qHTS assay with human liver microsomes (AID 1347399). Note: nearly all actives have a fitted effect of over 60% in size. The following applies: Potency: qHTS inhibition; outcome: qHTS inhibition; series mostly up to 115 µM; activity change, negative = inhibition: at the top concentration. The procedure, abridged:
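Recombinant human AChE (50 mU/mL in the enzyme mix) and human liver microsomes (0.25 mg/mL final) were preincubated with compound and NADPH (0.25 mg/mL final) for 30 min at 37 C. Acetylthiocholine/DTNB was then added; thiocholine was read colorimetrically after 10 min at room temperature.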
(In general: Quantitative high-throughput screening tests each substance at several concentrations.)
Consider `CC(C)NNC(=O)c1ccncc1`, for which the “activity change, negative = inhibition” value is 0.504% [at 53 µM] (inactive).
In the case of `Cc1cnccn1`, the “activity change, negative = inhibition” value was -2.85% (inactive).
Still for that read-out and setting: with `COc1cc(C)ccc1O` the figure was 0.743% (inactive).
Take `O=S(=O)(O)c1cc(S(=O)(=O)O)c2c(N=Nc3ccccc3)c(O)ccc2c1`: the Potency entry is “inactive”.
In the case of `CCCCCCCCCC/C=C/C#N`, the “activity change, negative = inhibition” value was 0% (inactive).
On the same count and under the same terms, with `Cc1cccc2c1ccc1ccccc12` the figure was -0.32% (inactive).
Turning to `CCCCC(CC)CO` (stereo not given), the Potency result was “inactive”.
Consider `C=Cc1ccccc1`, for which the “activity change, negative = inhibition” value is 0% (inactive).
The same measure, in the same setting: the same measure for `O=c1[nH]c(=O)n([C@H]2C[C@H](O)[C@@H](CO)O2)cc1C(F)(F)F`: -1.63% [at 53 µM] (inactive); for `CCCCCCCCCOCC1CO1` (stereo not given): 0.341% (inactive).
For `O=C1NC2NC(=O)NC2N1` (stereo not given), the “activity change, negative = inhibition” value is 0.226% (inactive).
Same read-out and setting: the same measure for `C#CC(C)(O)CC(C)C` (stereo not given): 0.696% (inactive).
In the case of `COC1CCC=CO1` (stereo not given), the “activity change, negative = inhibition” value was -0.188% (inactive).
For the compound `CC(C)=CCC/C(C)=C/C=O`, the Potency entry was “inactive”.
For the compound `C=CCCC`, the “activity change, negative = inhibition” value is 5.28% (inactive).
The same measure, in the same setting: with `CCCCS` the figure was 0.133% (inactive); with `C=CCOCC(O)CCl` (stereo not given), 2.37% (inactive).
Regarding `Nc1ccc(S(=O)(=O)Nc2nccs2)cc1`, the Potency result is “inactive”.
Consider `O=C(Oc1ccccc1)Oc1ccccc1`, for which the “activity change, negative = inhibition” value is 0.511% (inactive).
For `c1ccc(CCNc2nc(-c3ccccc3)cs2)cc1`, the “activity change, negative = inhibition” value was -0.466% [at 53 µM] (inactive).
Still for that read-out and setting: with `C=Cc1ccccc1C=C` the figure was -1.09% [at 300 µM] (inactive); with `CC(C)C[C@H](NC(=O)[C@H](CCc1ccccc1)NC(=O)CN1CCOCC1)C(=O)N[C@@H](Cc1ccccc1)C(=O)N[C@@H](CC(C)C)C(=O)[C@@]1(C)CO1`, -1.08% [at 53 µM] (inactive); with `Cc1c(NC(=O)c2cccnc2)c(=O)n(-c2ccccc2)n1C`, -1.17% [at 53 µM] (inactive).
The same measure, in the same setting: the same measure for `O=C1OC2(c3ccccc31)c1ccc(O)c(Br)c1Oc1c2ccc(O)c1Br`: 0.612% (inactive); for `NC(=O)c1cccc([N+](=O)[O-])c1`: -1.68% (inactive).
Same read-out and setting: the same measure for `CCCC(=O)OCCC(C)CCC=C(C)C` (stereo not given): -0.298% (inactive); for `Cc1nc2ccccc2c(=O)o1`: -0.318% (inactive).
`NC(=O)c1ccc([N+](=O)[O-])cc1Cl`: the Potency entry is “inactive”.
In the case of `CCCCC(=O)N(C)C`, the “activity change, negative = inhibition” value is -1.18% (inactive).
On to `CCCCCCc1ccc(O)cc1O`, for which the Potency result was “inactive”.
On the same count and under the same terms, the same measure for `[Cl][In]([Cl])[Cl]`: “inactive”.
With `CCCC(=O)O[C@]1(C(=O)CC)CC[C@H]2[C@@H]3CCC4=CC(=O)CC[C@]4(C)[C@H]3[C@@H](O)C[C@@]21C`, the “activity change, negative = inhibition” value was 0.728% [at 53 µM] (inactive).
Still for that read-out and setting: the same measure for `CC1(C)CC(OC(=O)CCCCCCCCC(=O)OC2CC(C)(C)NC(C)(C)C2)CC(C)(C)N1`: 0.16% [at 23.6 µM] (inactive).
Consider `O=[Se](O)O`, for which the Potency result is “inactive”.
On to `Cc1ccc(C(C)(C)C)cc1`, for which the Potency entry was “inactive”.
With `O=C(Nc1ccccc1)c1cc(Cl)ccc1O`, the “activity change, negative = inhibition” value is -0.306% (inactive).
As for `O=[N+]([O-])c1cc(C2CCCCC2)c(O)c([N+](=O)[O-])c1`, the “activity change, negative = inhibition” value was 46.8% (inactive).
`Nc1ccc(S(=O)(=O)Nc2ccccn2)cc1`: the “activity change, negative = inhibition” value is -1.65% [at 53 µM] (inactive).
Still for that read-out and setting: the same measure for `Cc1cc(C(C)(C)C)c(O)c(C)c1Cn1c(=O)n(Cc2c(C)cc(C(C)(C)C)c(O)c2C)c(=O)n(Cc2c(C)cc(C(C)(C)C)c(O)c2C)c1=O`: 2.65% (inactive); for `CNC1(C)C2CCC(C2)C1(C)C` (stereo not given): -0.147% [at 53 µM] (inactive).
